Results on 25 molecules are retold here after PubChem BioAssay (Tox21).

Records with an inconclusive call do not appear. The source made the active and inactive calls. Unless noted, calls follow the shape of the full dose curve.

Experiment [1] in a line: qHTS assay to identify small molecule antagonists of the sonic hedgehog signaling (Shh) pathway (AID 1259369). Also: nearly all actives have a fitted effect of over 45% in size. Also: potency is read from the fitted curve at half-maximal effect. An outline of the steps:
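NIH/3T3 stable Gli1-Luc clone, 2,000 cells/well, 4hr settle; cpd + conditioned medium 24hr; Luc reagent 30min RT; luminescence.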
Background: In qHTS, concentration-response curves come from the screen itself.

Experiment [2] addresses Estrogen receptor beta (Homo sapiens) (UniProt Q92731). Kind of experiment: qHTS assay to identify small molecule agonists of the estrogen receptor beta (ER-beta) signaling pathway (AID 1259377; active = well fitted activation curve with a large enough effect in the signal ratio in the repeat runs, not every such curve was filed as active; the % refers to the signal ratio). Put shortly:
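Measured by fluorescence intensity from a B/G FRET beta-lactamase substrate (2 h, room temperature) in ER-beta-UAS-bla HEK293T cells treated with DMSO-dissolved compounds for 16 hr at 37C and 5% CO2.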

Experiment [3] has the same target. In words: qHTS assay to identify small molecule antagonists of the estrogen receptor beta (ER-beta) signaling pathway (AID 1259378; active = well fitted inhibition curve with a large enough effect in the signal ratio in the repeat runs, not every such curve was filed as active; the % refers to the signal ratio). An outline of the steps: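 ER-beta-UAS-bla HEK293T cells in 2% charcoal-stripped FBS medium treated with compound plus 1nM final 17-beta-estradiol for 16 hr at 37C. Beta-lactamase reporter read by FRET substrate fluorescence after 2 hours at room temperature.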

A short description of experiment [4]: qHTS assay to identify small molecule agonists of the androgen receptor (AR) signaling pathway in the presence of an antagonist - cell viability counter screen (AID 1259379; active = well fitted curve in the direction sought with a large enough effect in the repeat runs; an effect the other way counts as inactive or inconclusive; also: nearly all actives have a fitted effect of over 25% in size; also: potency is read from the fitted curve at half-maximal effect). Put shortly: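 MDA-kb2 viability measured by CellTiter-Fluor fluorescence in the same wells as the luciferase signal; nilutamide 3.0uM final; 15-point compound titration; 16 hr at 37C.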

A short description of experiment [5]: qHTS assay to identify small molecule agonists of the estrogen receptor beta (ER-beta) signaling pathway - cell viability counter screen (AID 1259380; active = well fitted curve in the direction sought with a large enough effect in the repeat runs; an effect the other way counts as inactive or inconclusive; also: nearly all actives have a fitted effect of over 30% in size). An outline of the steps: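 Measured: luminescence from CellTiter-Glo after 30 min at room temperature, added to wells already read for the LiveBLAzer FRET reporter (2 hr substrate); ER-beta-UAS-bla HEK293T cells had 16 hr compound treatment at 37C, 5% CO2.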

Experiment [6] is described as follows: qHTS assay to identify small molecule antagonists of the estrogen receptor beta (ER-beta) signaling pathway - cell viability counter screen (AID 1259382; active = well fitted curve in the direction sought with a large enough effect in the repeat runs; an effect the other way counts as inactive or inconclusive; also: series mostly up to about 92 µM; nearly all actives have a fitted effect of over 55% in size). An outline of the steps: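 Readout: luminescence, CellTiter-Glo, same wells as bla assay. System: ER-beta-UAS-bla GripTite HEK293T, 2% charcoal-stripped FBS. Exposure: compounds plus 1nM 17-beta-estradiol, 16 hr, 37C.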

The target in experiment [7] is Estrogen receptor (Homo sapiens) (UniProt P03372). Kind of experiment: qHTS assay to identify small molecule agonists of the estrogen receptor alpha (ER-alpha) signaling pathway in the presence of an antagonist (AID 1259383). Also: top concentration of the series differs between compounds; nearly all actives have a fitted effect of over 15% in size. An outline of the steps:
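Quantitative HTS confirmation: compounds titrated at 15 concentrations onto estrogen-deprived VM7Luc4E2 cells carrying a four-ERE luciferase construct, with ICI-182,780 present at 10.0nM final. Signal is luminescence after 22hr exposure.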

The nature of experiment [8]: qHTS assay to identify small molecule agonists or antagonists of the thyroid stimulating hormone receptor (TSHR) signaling pathway - wild type cell line counter screen (AID 1259384). An outline of the steps:
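Wild-type Hek293 cells, 800/well, 18 h at 37C, then compound with Ro20-1724 for 30 min RT. cAMP by HTRF (cAMP-d2/anti-cAMP cryptate), 1 h RT, fluorescence read. 15 concentrations, triplicates.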

The target of experiment [9] is Thyrotropin receptor (Homo sapiens) (UniProt P16473). In words: qHTS assay to identify small molecule antagonists of the thyroid stimulating hormone receptor (TSHR) signaling pathway (AID 1259385). Also: nearly all actives have a fitted effect of over 20% in size. Also: potency is read from the fitted curve at half-maximal effect. An outline of the steps: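 TSHR-HEK293 cells (800/well) plated 18 h, then compounds with Ro20-1724 and TSH at 1.5 ng/mL final, 30 min at room temperature. cAMP quantified by HTRF (cAMP-d2/anti-cAMP-cryptate, 1 h); 15 concentrations in triplicate.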

The target in experiment [10] is Androgen receptor (Homo sapiens) (UniProt P10275). In words: qHTS assay to identify small molecule agonists of the androgen receptor (AR) signaling pathway in the presence of an antagonist (AID 1259381). Also: nearly all actives have a fitted effect of over 15% in size. An outline of the steps: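 Luminescent ONE-Glo read, 30min at room temperature, follows 16hr compound exposure (15 concentrations) of MDA-kb2 cells at 37C, 0% CO2, with nilutamide added at 3.0uM final.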
Sequence of Androgen receptor (Homo sapiens) (P10275 whole entry, looked up): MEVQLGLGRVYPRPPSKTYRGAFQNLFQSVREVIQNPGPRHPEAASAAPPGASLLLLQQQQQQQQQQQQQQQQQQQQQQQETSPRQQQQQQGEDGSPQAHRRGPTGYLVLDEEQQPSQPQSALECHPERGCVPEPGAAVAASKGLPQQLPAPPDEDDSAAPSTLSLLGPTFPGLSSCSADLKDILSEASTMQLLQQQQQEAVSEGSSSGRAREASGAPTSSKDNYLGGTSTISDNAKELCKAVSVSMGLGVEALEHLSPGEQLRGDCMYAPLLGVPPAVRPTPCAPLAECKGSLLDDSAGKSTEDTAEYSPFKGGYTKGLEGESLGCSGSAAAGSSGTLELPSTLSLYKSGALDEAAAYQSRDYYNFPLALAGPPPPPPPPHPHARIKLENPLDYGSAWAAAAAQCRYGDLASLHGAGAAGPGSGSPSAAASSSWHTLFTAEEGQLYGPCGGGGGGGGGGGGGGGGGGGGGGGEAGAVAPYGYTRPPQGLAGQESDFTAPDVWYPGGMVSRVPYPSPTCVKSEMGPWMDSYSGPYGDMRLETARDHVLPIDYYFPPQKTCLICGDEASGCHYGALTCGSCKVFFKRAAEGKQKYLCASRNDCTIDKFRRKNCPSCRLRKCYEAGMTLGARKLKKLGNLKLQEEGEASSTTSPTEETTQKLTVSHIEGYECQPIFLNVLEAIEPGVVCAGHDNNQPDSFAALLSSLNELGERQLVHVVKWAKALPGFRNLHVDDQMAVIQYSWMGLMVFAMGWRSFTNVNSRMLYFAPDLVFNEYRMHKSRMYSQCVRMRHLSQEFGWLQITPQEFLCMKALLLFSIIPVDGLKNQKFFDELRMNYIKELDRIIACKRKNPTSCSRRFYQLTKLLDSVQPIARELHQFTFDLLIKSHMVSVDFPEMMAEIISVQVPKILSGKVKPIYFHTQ

Sequence of Thyrotropin receptor (Homo sapiens) (P16473 whole entry, looked up): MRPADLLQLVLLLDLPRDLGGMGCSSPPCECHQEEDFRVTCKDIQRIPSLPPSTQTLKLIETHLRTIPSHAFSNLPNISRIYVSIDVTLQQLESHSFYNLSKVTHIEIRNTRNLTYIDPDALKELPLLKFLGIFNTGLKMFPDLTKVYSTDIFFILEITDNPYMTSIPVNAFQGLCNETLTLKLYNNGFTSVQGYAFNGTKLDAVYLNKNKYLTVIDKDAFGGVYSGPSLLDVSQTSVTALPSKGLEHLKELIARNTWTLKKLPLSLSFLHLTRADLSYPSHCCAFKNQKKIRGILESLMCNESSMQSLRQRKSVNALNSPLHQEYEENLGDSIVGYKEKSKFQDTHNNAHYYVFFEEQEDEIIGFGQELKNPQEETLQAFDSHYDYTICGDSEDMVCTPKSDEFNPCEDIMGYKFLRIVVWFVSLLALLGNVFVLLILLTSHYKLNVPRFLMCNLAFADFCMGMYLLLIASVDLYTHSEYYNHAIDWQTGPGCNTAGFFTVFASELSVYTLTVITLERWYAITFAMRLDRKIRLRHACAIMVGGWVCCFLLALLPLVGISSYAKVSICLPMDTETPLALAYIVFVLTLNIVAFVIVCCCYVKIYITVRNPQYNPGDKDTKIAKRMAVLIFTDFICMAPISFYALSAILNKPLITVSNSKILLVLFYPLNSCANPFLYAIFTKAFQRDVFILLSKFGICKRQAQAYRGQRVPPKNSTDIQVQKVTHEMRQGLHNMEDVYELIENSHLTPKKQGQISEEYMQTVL
Sequence of Estrogen receptor (Homo sapiens) (P03372 whole entry, looked up): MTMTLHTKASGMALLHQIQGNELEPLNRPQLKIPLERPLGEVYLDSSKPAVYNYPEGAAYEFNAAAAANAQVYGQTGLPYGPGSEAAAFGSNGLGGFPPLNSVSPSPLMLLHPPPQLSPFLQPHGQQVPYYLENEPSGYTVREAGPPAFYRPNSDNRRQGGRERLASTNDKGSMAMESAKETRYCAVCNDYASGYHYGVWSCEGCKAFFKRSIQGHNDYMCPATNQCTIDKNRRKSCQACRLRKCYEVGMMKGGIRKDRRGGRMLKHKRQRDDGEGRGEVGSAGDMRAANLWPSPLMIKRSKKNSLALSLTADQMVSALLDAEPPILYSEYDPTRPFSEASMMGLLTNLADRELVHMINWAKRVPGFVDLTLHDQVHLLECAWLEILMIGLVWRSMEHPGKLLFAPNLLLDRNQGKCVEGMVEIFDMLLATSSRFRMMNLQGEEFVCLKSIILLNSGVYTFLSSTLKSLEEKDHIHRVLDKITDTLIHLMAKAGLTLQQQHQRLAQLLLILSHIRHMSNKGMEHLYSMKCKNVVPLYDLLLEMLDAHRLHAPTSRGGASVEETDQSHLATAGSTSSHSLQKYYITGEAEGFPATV
Sequence of Estrogen receptor beta (Homo sapiens) (Q92731 whole entry, looked up): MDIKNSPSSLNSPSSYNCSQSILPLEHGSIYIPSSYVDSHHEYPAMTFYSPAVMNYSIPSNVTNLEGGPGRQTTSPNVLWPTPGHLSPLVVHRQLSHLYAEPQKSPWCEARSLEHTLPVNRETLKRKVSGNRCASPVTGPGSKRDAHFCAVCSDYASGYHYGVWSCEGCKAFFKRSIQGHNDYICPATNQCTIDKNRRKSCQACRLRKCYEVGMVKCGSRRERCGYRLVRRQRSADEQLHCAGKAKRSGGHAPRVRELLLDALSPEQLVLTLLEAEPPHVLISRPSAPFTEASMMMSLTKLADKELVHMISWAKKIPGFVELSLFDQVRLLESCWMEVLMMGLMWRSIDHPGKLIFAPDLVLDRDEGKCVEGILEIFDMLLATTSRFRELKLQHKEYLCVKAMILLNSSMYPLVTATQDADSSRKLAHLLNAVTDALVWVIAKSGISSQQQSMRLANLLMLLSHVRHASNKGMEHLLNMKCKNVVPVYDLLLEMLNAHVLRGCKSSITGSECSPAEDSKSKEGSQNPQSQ

With `Oc1cccc(O)c1O`, in experiment [1], the Potency is 15.2 µM (active). Besides, the Potency result in experiment [2], in experiment [3], in [4], in [5], in [6] and in [7] was “inactive” each time. Besides, the molecule was classed as inactive in [8].

For `CC(=O)c1cc2ccccc2s1`, the Potency result in experiment [1], in experiment [2], in experiment [3], in experiment [4], in experiment [5] and in experiment [6] was “inactive” throughout. For the same molecule, the Potency result in experiment [7] and in experiment [9] was “inactive” throughout. In experiment [8], the outcome was inactive.

For the molecule `CC(C)(C)C(=O)C(=O)O`, the Potency entry in experiment [1], in experiment [2], in experiment [3], in experiment [4], in experiment [5] and in [6] was “inactive” in each case. For the same molecule, in experiment [7], the Potency result was “inactive”.

For the molecule `CCCCCCC(C)(C)C(=O)O`, the Potency entry in experiment [1], in experiment [2], in [3], in [4], in [5] and in experiment [10] was “inactive” each time. In addition, the Potency result in experiment [6], in [7] and in experiment [9] was “inactive” in each case. In addition, the call in experiment [8] was inactive.

As to `CC(=O)OCC(=O)NCCCOc1cccc(CN2CCCCC2)c1`, the Potency entry in experiment [1], in experiment [2], in [3], in experiment [4], in experiment [5] and in [10] was “inactive” each time. Besides, the Potency entry in experiment [6] and in experiment [9] was “inactive” each time. Besides, the molecule was called inactive in [8].

Regarding `CCCC(=O)C(=O)O`, the Potency result in experiment [1], in experiment [2], in experiment [3], in [4], in experiment [5] and in experiment [6] was “inactive” throughout. Also, the Potency result in experiment [7] and in experiment [9] was “inactive” in each case. The result in experiment [8] was inactive.

`CC[N+](CC)(CCNC(=O)C(=O)NCC[N+](CC)(CC)Cc1ccccc1Cl)Cc1ccccc1Cl`: the Potency entry in experiment [1], in [2], in experiment [3], in experiment [4], in [5] and in experiment [6] was “inactive” in each case. In addition, the Potency entry in experiment [7] is “inactive”.

`CO[C@]1(NC(=O)CSC(F)F)C(=O)N2C(C(=O)O)=C(CSc3nnnn3CCO)CO[C@H]21`: the Potency entry in [1], in experiment [2], in [3], in [4], in [5] and in experiment [6] was “inactive” throughout. Also, the Potency result in experiment [7] and in experiment [9] was “inactive” each time. Besides, the call in [8] was inactive.

With `O[C@@H]1CO[C@H]2[C@@H]1OC[C@@H]2O`, the Potency entry in experiment [1], in experiment [2], in [3], in experiment [4], in experiment [5] and in experiment [6] was “inactive” in each case. In addition, the Potency entry in experiment [7] and in [9] was “inactive” each time. The outcome in [8] was inactive.

For `CN1C(C(=O)Nc2ccccn2)=C(O)c2sccc2S1(=O)=O`, the Potency entry in experiment [1], in experiment [2], in experiment [3], in experiment [4], in [5] and in experiment [6] was “inactive” each time. Besides, the Potency result in experiment [7] is “inactive”.

Turning to `OC1(c2ccccc2)CCNCC1`, the Potency result in experiment [1], in [2], in experiment [3], in experiment [4], in experiment [5] and in experiment [10] was “inactive” each time. Besides, in experiment [6], the Potency result was “inactive”. Further, the molecule was called inactive in experiment [8].

For the molecule `C=C(C)C(=O)OCCCCCCCCCCCCC`, the Potency result in experiment [1], in experiment [2], in experiment [3], in [4], in [5] and in experiment [6] was “inactive” throughout. Also, the Potency result in [7] is “inactive”. Also, in [8], the molecule was called inactive.

As to `Cc1ccc(C(C)(C)O)cc1`, the Potency result in experiment [1], in experiment [2], in experiment [3], in experiment [4], in [5] and in experiment [6] was “inactive” throughout. Also, the Potency entry in experiment [7] and in experiment [9] was “inactive” throughout. Also, the call in [8] was inactive.

In the case of `O=C1c2ccccc2C(=O)C1c1ccc(Br)cc1`, the Potency result in [1], in experiment [2], in experiment [3], in experiment [4], in experiment [5] and in [10] was “inactive” each time. Moreover, the Potency result in experiment [6], in experiment [7] and in experiment [9] was “inactive” each time. Also, the molecule was called inactive in [8].

Take `Cc1ccc(CO)cc1`: the Potency result in experiment [1], in experiment [2], in [3], in [4], in experiment [5] and in [6] was “inactive” each time. Further, the Potency entry in experiment [7] was “inactive”. The molecule was classed as inactive in experiment [8].

As for `Nc1ncnc2c1ncn2[C@H]1CC[C@@H](CO)O1`, the Potency entry in experiment [1], in experiment [2], in experiment [3], in experiment [4], in experiment [5] and in [6] was “inactive” throughout. The Potency entry in experiment [7] and in [9] was “inactive” in each case. Further, in experiment [8], the outcome was inactive.

As to `C=Cc1ccc(S(=O)(=O)O)cc1`, the figures for the Potency in [1] and in experiment [9] were 61.1 µM (active) and 17.2 µM (active), respectively. The Potency result in experiment [2], in experiment [3], in experiment [4], in experiment [5], in [6] and in experiment [7] was “inactive” each time. Also, the outcome in experiment [8] was inactive.

`O=C1NCCN1CCO`: the Potency entry in experiment [1], in experiment [2], in experiment [3], in experiment [4], in [5] and in experiment [6] was “inactive” each time.

Take `CCC1(CO)COCOC1`: the Potency result in [1], in [2], in [3], in experiment [4], in experiment [5] and in experiment [6] was “inactive” in each case. In addition, the Potency entry in experiment [7] and in experiment [9] was “inactive” each time. The molecule was classed as inactive in experiment [8].

Consider `Cc1cc(C)cc(N)c1`, for which the Potency entry in [1], in experiment [2], in [3], in experiment [4], in [5] and in [10] was “inactive” in each case. For the same molecule, the Potency entry in [6], in experiment [7] and in experiment [9] was “inactive” in each case. Moreover, in experiment [8], the outcome was inactive.

`CC(=O)Nc1cc(S(=O)(=O)O)cc2cc(S(=O)(=O)O)c(N=Nc3ccccc3)c(O)c12`: the Potency entry in [1], in [2], in experiment [3], in experiment [5], in [6] and in experiment [7] was “inactive” in each case. Moreover, the Potency in experiment [4] was 27.3 µM (active).

As to `O=C1Cc2cc(Cl)ccc2N1`, the Potency entry in experiment [1], in experiment [2], in experiment [3], in [4], in [5] and in [10] was “inactive” in each case. In addition, the Potency result in [6] and in [7] was “inactive” in each case. Further, in experiment [8], the outcome was inactive.

Consider `CCCCC(CC)CN` (stereo not given), for which the Potency entry in experiment [1], in experiment [2], in experiment [3], in [4], in experiment [5] and in [10] was “inactive” throughout. Further, the Potency entry in [6], in [7] and in experiment [9] was “inactive” throughout. In addition, the molecule was classed as inactive in experiment [8].

For the molecule `CN1C(=O)OC(C)(C)C1=O`, the Potency result in experiment [1], in experiment [2], in experiment [3], in [4], in experiment [5] and in experiment [6] was “inactive” each time. Besides, in experiment [7], the Potency result was “inactive”.

In the case of `COc1ncnc(NS(=O)(=O)c2ccc(N)cc2)c1OC`, the Potency result in experiment [1], in experiment [2], in experiment [3], in [4], in experiment [5] and in [6] was “inactive” throughout. In [7], the Potency result was “inactive”.
